This is a sample that favours compounds with a hit; in the whole collection about 5.4% have one here.
Six1-Eya2 blk – qHTS Assay for Inhibitors of the Six1/Eya2 Interaction | Homeobox protein SIX1 (Homo sapiens) + Protein phosphatase EYA2 (Homo sapiens), … | AlphaScreen GST-Six1/His-Eya2 binding, biochemical; stronger effect = lower value | activity change, % (concentration not given with the values) | 360,000 compounds, 0.56% hits | AID 651725, 2012; in the data active = activity change below about -65%; inconclusive = mostly about -30% to -63%; also: % is scaled to controls: 0 for no effect and ±100 for the full control effect
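AlphaScreen with GST-Six1 and His-Eya2 (5X mix: 250 nM and 500 nM), glutathione donor and nickel acceptor beads; buffer 50 mM Tris pH 8.0, 300 mM NaCl, 1 mM TCEP; 1 h at 37 C in the dark.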
CtBP-E1A blk – qHTS Assay for Inhibitors of the CtBP/E1A Interaction. activity change, % (test concentration not listed). AID 651724, 2012. 340,000 compounds, 0.49% hits. CtBP / adenovirus E1A interaction (AlphaScreen). AlphaScreen GST-E1A/His-CtBP binding, 1536-well; stronger effect = lower value; in the data active = activity change below about -65%; inconclusive = mostly about -30% to -63%; also: % is scaled to controls: 0 for no effect and ±100 for the full control effect
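Steps: dispense buffer (Tris pH 8.0, NaCl 300 mM, TCEP 1 mM, BSA, Tween 20); add 5X protein mix (GST-E1A, His-CtBP, 125 nM each); pin 23 nL compound; 2 h at 37 °C, dark; add 5X beads (50 ug/mL); 1 h; read.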
RORg inh – qHTS for inhibitors of ROR gamma transcriptional activity; Nuclear receptor ROR-gamma (Mus musculus), P51450; Drosophila S2 Gal4-RORgamma UAS-luciferase reporter, 20 h; Potency, µM (top dose mostly 53.6 µM), without a hit: at the highest dose activity change, negative = inhibition, most hits filed as inhibitors; 310,000 compounds, 5.4% hits; also: potency is read from the fitted curve at half-maximal effect; % is scaled to controls: 0 for no effect and ±100 for the full control effect; nearly all actives have a fitted effect of over 60% in size
Target sequence (P51450 whole entry, looked up, the tested form may be a part): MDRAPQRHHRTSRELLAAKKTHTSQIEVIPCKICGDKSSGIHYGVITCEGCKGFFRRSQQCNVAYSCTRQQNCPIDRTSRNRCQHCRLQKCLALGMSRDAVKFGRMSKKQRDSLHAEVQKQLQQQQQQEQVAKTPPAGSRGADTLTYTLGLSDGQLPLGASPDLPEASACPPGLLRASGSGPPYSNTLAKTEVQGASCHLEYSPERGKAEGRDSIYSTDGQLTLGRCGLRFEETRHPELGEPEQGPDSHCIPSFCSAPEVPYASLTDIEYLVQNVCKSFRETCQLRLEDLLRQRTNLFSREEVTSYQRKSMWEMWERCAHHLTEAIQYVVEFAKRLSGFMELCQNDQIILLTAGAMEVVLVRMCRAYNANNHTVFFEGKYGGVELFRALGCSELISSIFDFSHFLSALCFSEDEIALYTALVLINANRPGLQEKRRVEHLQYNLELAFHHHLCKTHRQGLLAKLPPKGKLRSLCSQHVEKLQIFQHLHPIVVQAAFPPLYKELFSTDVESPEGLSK
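In this cell-based reporter format, copper sulfate (700 uM final) drives Gal4–ROR gamma fusion expression from a metallothionein promoter in Drosophila Schneider cells; compounds preincubated 1 hr, reporter read after 20 hr at ambient temperature.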
p53 reactivator – qHTS assay for re-activators of p53 using a Luc reporter; H1299 p53-A138V BP100-luciferase reporter, luminescence, 24 h; AID 504706, 2011; Potency, µM (doses to about 92.2 µM), for the others: top-dose activity change, positive = activation, most hits filed as activators; 320,000 compounds, 0.063% hits; also: potency is read from the fitted curve at half-maximal effect; % of control where 0% means no effect; nearly all actives have a fitted effect of over 45% in size
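p53-null H1299 cells stably carrying temperature-sensitive p53-A138V and a BP100-luciferase reporter were pinned with compounds (4-point, 1:5 series) and held 24 hrs at 37 deg C. Luminescence was read 10 min after detection reagent.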
VP16 counter – VP16 counterscreen qHTS for inhibitors of ROR gamma transcriptional activity; Drosophila S2 Gal4-VP16 UAS-luciferase, luminescence, 20 h; Potency, µM (top dose mostly 53.6 µM), without a hit: at the highest dose activity, negative = inhibition, actives largely listed as inhibitors; 310,000 compounds, 3.5% hits; AID 2546, 2010;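 also: Gal4-VP16 expression switched on by copper sulfate through the metallothionein promoter; potency is read from the fitted curve at half-maximal effect; % is scaled to controls: 0 for no effect and ±100 for the full control effect; nearly all actives have a fitted effect of over 50% in size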
Numbers without * were called inactive; u = inconclusive; x = no result shown; ! = a repeat was not active; [ ] = dose if it differs, or a comment. Unless noted, calls follow the shape of the dose curve; as a rule, active = well fitted curve in the direction sought with a large enough effect; inconclusive = small, poorly fitted or top-dose-only effect, or another doubt; inactive = no such curve, though single readings can be large; an effect the other way counts as inactive or inconclusive.

SMILES	Six1-Eya2 blk	CtBP-E1A blk	RORg inh	p53 reactivator	VP16 counter
CC1=NN(c2ccccc2)C(=O)C1N=Nc1ccccc1 (stereo not drawn)	-21	-18	u	u	-16%
CC1CC(C)C(=O)C(C(CC2CC(=O)NC(=O)C2)OC(=O)CC(=O)c2ccccc2)C1 (stereo not drawn)	0	1	x	x	x
Cc1cccc(NC(=S)N(C)C2CCCCC2)c1	3	2	11µM*	7%	18µM*
COc1ccccc1NC(=O)CCCn1c(=S)[nH]c2ccccc2c1=O	13	x	10µM*	4%	u
COc1cc(C(=O)NC(=S)Nc2ccc(N3CCCC3)cc2)cc(OC)c1OC	-11	-12	7.9µM*	2%	4.5µM*
COc1ccc(Oc2cn[nH]c2-c2ccc(O)cc2O)cc1	1	-4	u	3%	-6%
CN(N)C(=S)Nc1ccc(F)cc1	4	-2	-3%	4%	4%
COc1ccc(NC(=O)CSc2nn3c(=O)c(C)nnc3s2)cc1	-86*	-93*	-21%	-10%	4%
CCN1CCN(C(=S)NC(=O)c2cccs2)CC1	16	4	6.3µM*	1%	u
CCCNC(=O)OC[C@@H]1O[C@H](CCO/N=C(\C)CCC(=O)OC[C@@H]2O[C@H](c3ccccc3)C=C[C@@H]2Oc2ccc(OC)cc2)C=C[C@@H]1Oc1ccc(OC)cc1	x	x	-18%[10 µM]	x	1%[10 µM]
CC(C)COc1ccc(C(=O)CCN2CCCCC2)cc1	-2	4	7.1µM*	-10%	11µM*
CCc1c2c(nc3c(C(C)C)cccc13)-c1cccc(=O)n1C2	x	x	-4%	x	1%
CN(C[C@H](CC1CCCCC1)N(C[C@H](Cc1ccccc1)N(CCc1ccccc1)N=O)N=O)N=O	-9	-7	0%	2%	9%
Clc1ccc2c(N/N=C/c3ccccc3Br)ccnc2c1	5	-13	-110%	1%	18µM*
CC[n+]1c(/C=C2/C=C(C)CC(C)C2)sc2ccccc21 (stereo not drawn)	3	1	-15%	12%	-23%
Cc1cc(C)c(Nc2cc(S(=O)(=O)O)c(N)c3c2C(=O)c2ccccc2C3=O)c(C)c1	-68*	-88*!	-37%	-26%	u
Cc1ccc2[nH]c(O)c(N=Nc3nc4ccccc4s3)c2c1	1	-2	2.8µM*	2%	-2%
Cc1c(C)c2cc3c(C)coc3cc2oc1=O	11	-7	6%	2%	-10%
OC(c1ccccc1)(c1nc(-c2ccc3ccccc3c2)cs1)C(F)(F)F (stereo not drawn)	-15	-10	x	x	x
Cn1c(=O)c([N+](=O)[O-])c(Cl)c2ccccc21	-15	1	10µM*	-14%	13µM*
Cc1c(Cl)c(-c2n[nH]c(=S)n2CC(C)C)nn1C	-3	1	13µM*	-6%	u
N#CCCn1nc(-c2ccccc2)c2ccccc2c1=O	3	-1	10%	9%	-6%
Brc1ccc(NC2=Nc3ccccc3CC2)cc1	2	-2	u	u	u
CCOC1=C2[C@@H](CN(S(=O)(=O)c3ccc(C)cc3)[C@H]2c2cccc3ccccc23)[C@H]2C(=O)N(C3CCCCC3)C(=O)[C@H]2C1	-7	0	x	x	x
COc1ccccc1-n1c(-c2ccc(Cl)cc2)c[nH]c1=S	-8	x	2.8µM*	-2%	7.1µM*
SMILES	Six1-Eya2 blk	CtBP-E1A blk	RORg inh	p53 reactivator	VP16 counter
CCN1CCN(C(=O)c2ccc(N3CC4CC(C3)c3cccc(=O)n3C4)c([N+](=O)[O-])c2)CC1 (stereo not drawn)	15	2	0%	4%	-9%
Nc1ccccc1-n1c(=O)n(Cc2ccccc2F)c(=O)c2[nH]cnc21	-2	4	-4%	-2%	5%
O=C(CNS(=O)(=O)c1ccccc1)NCC(=O)OCc1ccc(Cl)cc1	3	9	0%	-1%	2%
CS(=O)(=O)c1ccc(Cn2c3c(c4cc(F)cc(F)c42)CCC[C@H]3CC(=O)O)cc1	x	x	30%	x	u
Cc1cc(C(F)(F)F)c2c(N)c(C(=O)Nc3cc(C)on3)sc2n1	-1	-3	7.1µM*	14%	4µM*
CC(C)N1CCC1(C)C(=O)Nc1ccc(-n2cccc2)cc1 (stereo not drawn)	u	-23	x	x	x
CCCN1C(=O)/C(=C/c2ccc(C)s2)NC1=S	-9	-16	5.6µM*	6%	10µM*
COc1ccc(O)c(C(=O)CC(=O)c2ccc(F)cc2)c1	-19	-12	u	13%	u
C/C(=N\NC(=O)CCc1ccccc1)c1ccc(Br)cc1	5	5	21%	-4%	-4%
CCCn1c(=O)c(C(=O)Nc2cccc(C)c2)c(O)c2ccccc21	16	x	u	x	13µM*
COc1ccc(C(=O)COC(=O)C2CC3CCCC(C2)C3=O)cc1Br (stereo not drawn)	-3	7	x	-1%	x
N#CC1=C(N)N2C(=C(C#N)C1c1ccc(Br)cc1)Nc1ccccc12 (stereo not drawn)	6	10	u	25%	11µM*
CCOc1ncccc1C(=O)N(C)CC(=O)Nc1ccccc1SC	-15	3	-1%	-5%	1%
CN(C)/C=N/C(=S)Nc1ccccc1Cl	4	0	6.3µM*	2%	8%[10 µM]
CCOC(=O)C1CCCCN1C(=O)c1cc2ccc(OC)cc2c2cc(OC)c(OC)cc12 (stereo not drawn)	-10	-18	x	x	x
O=C(CS(=O)(=O)c1ccc(F)cc1)Nc1nccs1	-13	-3	x	-4%	x
COCCn1c(SCC(=O)Nc2ncc(C)s2)nc2sc3c(c2c1=O)CCC3	x	x	-69%	11%	10µM*
COc1ccc(OC)c(NC(=O)Cc2csc(NC(=O)Nc3ccccc3OC)n2)c1	-11	-12	x	-4%	x
COc1cccc(C2CCCN2Cc2nc(-c3sccc3C)oc2C)c1 (stereo not drawn)	-7	4	28µM*	-2%	4%
CN1CCN(C(=S)NC(=O)c2ccc(S(=O)(=O)N3CCOCC3)cc2)CC1	-7	x	10µM*	-1%	u
COc1ccc(CN=C2NN=C(c3ccccc3)CS2)cc1	-15	-1	2µM*	u	-2%
COc1ccc(-c2nc3cc(NC(=S)NC(=O)Cc4ccccc4)ccc3o2)cc1	-1	-8	4.5µM*	3%	2.5µM*
O=[N+]([O-])c1ccc(COc2ccc(-c3[nH]ncc3-c3ccccc3)c(O)c2)cc1	-12	-6	7.1µM*	-12%	5.6µM*

Screens from PubChem BioAssay.
